Each structure is given as a SMILES string. About 10,000 (2.8%) of roughly 360,000 compounds were called active. Inconclusive results (about 4%) are left out. This is one part of a sample in which actives are shown more often than they occur. A number with no mark means an inactive call. Calls come from the whole dose curve; as a rule, active = well fitted inhibition curve with a large enough effect; inconclusive = small, poorly fitted or top-dose-only effect; inactive = flat fitted curve, though single readings scatter.
% is set by controls: 0 for no effect and ±100 for the full control effect; potency is the fitted concentration of half-maximal effect.

Sequence of Serine/threonine-protein kinase PLK1 (Homo sapiens) (P53350 whole entry, looked up, the tested form may be a part): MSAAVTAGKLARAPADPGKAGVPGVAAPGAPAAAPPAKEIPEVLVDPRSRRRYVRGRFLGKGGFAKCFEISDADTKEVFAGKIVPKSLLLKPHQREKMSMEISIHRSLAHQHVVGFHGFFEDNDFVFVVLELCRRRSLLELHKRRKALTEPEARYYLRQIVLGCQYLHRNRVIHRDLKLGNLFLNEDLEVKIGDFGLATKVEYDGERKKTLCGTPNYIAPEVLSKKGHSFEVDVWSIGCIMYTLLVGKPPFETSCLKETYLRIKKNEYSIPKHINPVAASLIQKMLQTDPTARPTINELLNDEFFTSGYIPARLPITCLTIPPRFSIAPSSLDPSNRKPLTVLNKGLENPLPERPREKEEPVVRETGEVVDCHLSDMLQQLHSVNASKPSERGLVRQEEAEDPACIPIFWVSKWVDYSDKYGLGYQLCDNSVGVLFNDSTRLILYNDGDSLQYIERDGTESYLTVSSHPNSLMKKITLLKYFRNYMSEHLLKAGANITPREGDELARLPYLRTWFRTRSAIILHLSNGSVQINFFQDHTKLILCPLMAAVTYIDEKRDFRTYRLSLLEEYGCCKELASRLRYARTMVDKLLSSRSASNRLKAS

This assay addresses Serine/threonine-protein kinase PLK1 (Homo sapiens) (UniProt P53350). Description: qHTS for Inhibitors of PLK1-PDB (polo-like kinase 1 - polo-box domain): Primary Screen. For max response, negative = inhibition: series mostly up to about 57 µM. Note: nearly all actives have a fitted effect of over 65% in size. Conditions: Plk1 PBD binding of FITC phosphopeptide, fluorescence polarization. On the technique in general: qHTS replaces the single test concentration by a dilution series.
In the case of `O=C(NCc1cccc(C(F)(F)F)c1)c1ccc2sc(COCCO)nc2c1`, the max response, negative = inhibition was -3.85%. Still for that read-out and setting: in the case of `COc1ccc2cc(C3=CC(=O)C[C@H](c4ccc5c(c4)OCO5)C3)ccc2c1` it was 4.54%. On to `O=C(CSc1nc2ccccc2o1)N/N=C/c1ccccc1C(=O)O`, for which the Potency was 26.7 µM (active). Take `CCC(C)(C)NC(=O)C(c1ccc(OC)cc1)N(C(=O)CCC(=O)Nc1cc(C)on1)c1ccc(OC)cc1OC` (configuration not stated): the max response, negative = inhibition is -9.49%. Consider `Cc1ccc(S(=O)(=O)/N=S(\C)C(C)C)cc1` (configuration not stated), for which the Potency is 26.7 µM (active). For the compound `COc1ccc(-c2cc(C(=O)NC(C(=O)O)C(C)C)c(C)o2)cc1OC` (configuration not stated), the max response, negative = inhibition was -8.55%.

On to `CCOc1cccc(/C=N/N2C(=O)CSC2=S)c1O`, for which the Potency was 11.9 µM (active). Consider `O=c1[nH][nH]c2c1[C@H](c1ccc(Cl)cc1)O[C@H](CCc1ccccc1)C2`, for which the max response, negative = inhibition is -16.9%. For the compound `OCC[C@H]1C[C@@H](O)[C@H](O)[C@@]2(OCCc3ccccc32)O1`, the Potency was 21.2 µM (active). Regarding `CC1(C(=O)Nc2ccc3c(c2)OCCO3)CSCC(=O)N1CCOc1ccccc1` (configuration not stated), the max response, negative = inhibition was 0.116%. Same read-out and setting: under `Cc1c(NC(=O)CSc2nnc(-c3cccnc3)n2N)c(=O)n(-c2ccccc2)n1C` stands -7.37%; under `COc1ccc(NC(=O)N(C)C[C@@H]2OCc3cn(nn3)CCCC(=O)N([C@H](C)CO)C[C@H]2C)c(OC)c1`, -13%. In the case of `CC(=O)Nc1ccc(C=CC(=O)c2ccc([N+](=O)[O-])cc2)cc1`, the max response, negative = inhibition is -8.08%. Same read-out and setting: under `CCc1nc2c(OCCOc3ccc(F)cc3)cccn2c1N(C)C(=O)c1ccccc1F` stands -3.7%. Take `Cc1cc(C)n(-c2nc(O)cc(=O)[nH]2)n1`: the max response, negative = inhibition is -2.57%. Take `CC1=NN(C(=O)c2ccc(Br)cc2)C(O)(c2ccccc2)C1` (configuration not stated): the max response, negative = inhibition was -4.08%. On the same count and under the same terms, under `O=S1(=O)CCN(C2CCCCCCCCCCC2)CC1` stands -0.289%.

As to `COc1cccc(NC(=O)CCc2nnc3ccc(N4CCC(C)CC4)nn23)c1`, the Potency was 26.7 µM (active).

Regarding `COc1ccc(C2=Nc3ccccc3NC(=O)C2N(C(=O)c2cc3ccccc3[nH]2)c2ccccc2)cc1` (configuration not stated), the max response, negative = inhibition is 5.46%.

With `COc1cccc(-c2cnc3c(NC(C)=O)cc(-c4cc(F)ccc4OC)cn23)c1`, the max response, negative = inhibition is -5.58%. On to `Cc1ccc(S(=O)(=O)N2CC[C@H]3[C@@H](C2)C(=O)C[C@@H](c2ccccc2)N3S(=O)(=O)c2ccc(C)cc2)cc1`, for which the max response, negative = inhibition was -5.58%. Regarding `O=C(Nn1c(SCc2ccc([N+](=O)[O-])cc2)nc2ccccc2c1=O)c1ccc(F)cc1`, the max response, negative = inhibition was -14.4%. On the same count and under the same terms, under `C#CCNC(=O)C[C@@H]1C[C@@]2(C(=O)OCC)CCCC=C2N(Cc2ccco2)C1=O` stands -6.05%; under `Cc1cccc(C(=O)NC2CCN(CC(=O)Nc3cccc(Cl)c3)CC2)c1`, -8.54%. Regarding `CC(C)CCNC(=O)c1[nH]c(C(F)(F)F)nc1-c1ccccc1`, the max response, negative = inhibition was -2.14%.

On to `NS(=O)(=O)c1ccc(CNC(=O)c2cnccn2)cc1`, for which the Potency was 16.8 µM (active). For `COC(=O)Cc1ccc(OC2(C)CCN(Cc3ccc4c(c3)OCCO4)C2)cc1` (configuration not stated), the max response, negative = inhibition is -7.87%. Turning to `O=c1[nH]c2ccccc2n1C1CCN(CCOc2ccccc2)CC1`, the max response, negative = inhibition is 0.342%. Regarding `O=C(c1cc(-c2ccc(F)cc2)on1)N1CCN(c2ccc(F)cc2)CC1`, the Potency was 26.7 µM (active). Regarding `CC(=O)Nc1c(-c2ccc(C)cc2)nc2ccc(Cl)cn12`, the max response, negative = inhibition was -2.35%.

As for `O=C(COc1ccc(Cl)cc1[N+](=O)[O-])N1CCCCC1`, the max response, negative = inhibition is -4.72%. Regarding `CC1(C(=O)Nc2ccccc2Br)CCN1C(=O)CC1CC1` (configuration not stated), the max response, negative = inhibition is -11.1%. `CCCc1ccc(C(O)c2ncc(-c3cccc(OC)c3)[nH]2)cc1` (configuration not stated): the max response, negative = inhibition is -2.5%.

Take `Cc1ccc(Cc2c(-c3ccco3)nc3ccc(Cl)cn23)cc1`: the Potency was 21.2 µM (active).

`COc1ccc(C(=O)N2CCCCC2c2cc(C(=O)Nc3ccccc3)no2)cc1` (configuration not stated): the max response, negative = inhibition was -2.81%. Turning to `COC(=O)[C@]12CCCCC=C1N(CCC1=CCCCC1)C(=O)[C@H](CC(=O)N1CCSCC1)C2`, the max response, negative = inhibition was -4.1%. For `CCC(=O)Nc1ccc(Nc2nc(Cl)nc(Nc3ccc(NC(=O)CC)cc3)n2)cc1`, the max response, negative = inhibition is -16.7%. The same measure, in the same setting: in the case of `CC(=O)OC[C@@H]1CN(Cc2ccccc2)C[C@H](n2cnc3c(NCc4ccco4)ncnc32)O1` it was 1.29%; in that of `Cc1ccc(-c2cnc(C(O)c3cc(Cl)cc(Cl)c3)[nH]2)cc1` (configuration not stated), 5.64%.

For `COC(=O)c1ccc(/C=N/N2C(C)CCCC2C)cc1` (configuration not stated), the max response, negative = inhibition was -11.6%. In the case of `O=C1CC[C@H](O)CCN1[C@H](CSc1ccc(Br)cc1)Cc1ccccc1`, the Potency is 11.9 µM (active).

Turning to `OC(c1ccc(F)cc1)c1ncc(-c2cccc(C(F)(F)F)c2)[nH]1` (configuration not stated), the max response, negative = inhibition is 1.19%. Same read-out and setting: in the case of `COc1ccc(S(=O)(=O)Nc2ccc3cn[nH]c3c2)cc1[N+](=O)[O-]` it was -11.6%; in that of `COc1cccc2cc(-c3cc(=O)oc4cc(C)c(O)cc34)oc12`, -14.5%. Take `Cc1cc(/C=C2/C(=N)N3C(=NC2=O)SN=C3S(C)(=O)=O)c(C)n1-c1ccccc1`: the Potency is 26.7 µM (active). For `Cc1ccc(N2CCN(C(=O)c3cccs3)CC2)c(C)c1`, the max response, negative = inhibition is -4.91%. Same read-out and setting: in the case of `CC(C)N(C(=O)CN1CCN(S(=O)(=O)c2ccc(Br)s2)CC1)C(C)C` it was 1%; in that of `Cn1c(Nc2ccc(F)cc2)nc2cc(-c3ccsc3)sc2c1=O`, -9.36%. As for `N#Cc1ccc(-c2nc3c(Cl)cc(C(F)(F)F)cn3c2Cc2ccccc2C(F)(F)F)cc1`, the max response, negative = inhibition is 1.56%.

With `O=C(O)c1ccc(NC(=O)c2cn(-c3ccccc3)nc2-c2ccc(Cl)cc2)cc1`, the Potency is 26.7 µM (active). Regarding `O=C(CSc1ncn[nH]1)Nc1ccc(Br)cc1Br`, the max response, negative = inhibition was -1.62%. On the same count and under the same terms, under `CN1OC[C@@H]2CN(S(=O)(=O)c3cccc4ccccc34)[C@H](c3ccc(N4CCCCC4)cc3)C[C@@H]21` stands -17.2%; under `O=C(Nc1ccc(S(=O)(=O)Nc2ccccn2)cc1)c1ccccc1`, -2.45%. Turning to `CCC(=O)N1CCCC1(C)C(=O)Nc1ccc2c(c1)CCN2C(C)=O` (configuration not stated), the max response, negative = inhibition is -12.6%. For the compound `CCOC(=O)c1c(NC(=O)CN2C(=O)NC3(CCC(C)CC3)C2=O)sc(C)c1CC` (configuration not stated), the max response, negative = inhibition is -5.1%. Same read-out and setting: under `OC[C@@H]1CN(Cc2ccc3c(c2)OCO3)C[C@H](n2cnc3c(NCc4ccco4)ncnc32)O1` stands -2.35%. As for `CCN(CC)C(=O)C1CCCN(Cc2cccc(Cl)c2)C1` (configuration not stated), the max response, negative = inhibition is -16.8%. Regarding `COc1ccc(OC)c(Nc2nc(-c3ccc(O)c(O)c3)cs2)c1`, the Potency is 29.9 µM (active).

As to `COc1ccc(OC)c(S(=O)(=O)n2c([N+](=O)[O-])cnc2C)c1`, the max response, negative = inhibition was -9.42%. Still for that read-out and setting: in the case of `Cc1cc(Br)cn2c(Cc3ccccc3C(F)(F)F)c(C3CCCCC3)nc12` it was -6.9%; in that of `COC(=O)C[C@@H]1C=C[C@@H](NC(=O)c2ccc3c(c2)OCO3)[C@@H](CO)O1`, -2.88%; in that of `CCc1nc2c(OCC(=O)C(C)(C)C)cccn2c1N(C)C(=O)c1ccccc1F`, -11%.

On to `O=C(Nc1ccc2c(c1)OCCO2)C(C1CC1)N1CCC(Cc2ccccc2)CC1` (configuration not stated), for which the max response, negative = inhibition was 1.88%.

In the case of `O=S1(=O)CCN(Cc2ccccc2)CC1`, the max response, negative = inhibition was -2.26%. Regarding `CC(=O)/C(=N\Nc1ccc(Cl)cc1Cl)Sc1cccc2cccnc12`, the Potency was 4.23 µM (active). The same measure, in the same setting: in the case of `Nc1ccc2[nH]c(=S)sc2c1` it was 2.99 µM (active). As to `CC(C)c1cc(Cn2c3ccccc3c(=O)n2C(C)Cn2cc(C3CC3)nn2)on1` (configuration not stated), the max response, negative = inhibition was -4.91%.

As for `CCC(C(=O)Nc1ccc(C(C)C)cc1)c1ccccc1` (configuration not stated), the max response, negative = inhibition was 2.25%.

Consider `CC1(Cc2ccccc2C#N)C(=O)Nc2ccc(-c3ccc4[nH]ccc4c3)cc21` (configuration not stated), for which the max response, negative = inhibition was 2.71%. With `CC(=O)c1c(C)[nH]c(=S)c(C#N)c1-c1ccc(F)cc1`, the max response, negative = inhibition was -8.58%. Regarding `CCNC(=O)C1CCCN(C(=O)c2ccc(OC)cc2OC)CC1` (configuration not stated), the max response, negative = inhibition was -11.4%. Regarding `CCCCCCC(O)(CCN1CCCCC1)c1ccccc1` (configuration not stated), the Potency is 29.9 µM (active). In the case of `COc1ccc(NC(=O)C2C3C=CC(C3)C2C(=O)NCc2ccccn2)c(OC)c1` (configuration not stated), the Potency was 26.7 µM (active).

`CC1(C(=O)NS(=O)(=O)c2ccccc2)CCN1C(=O)C/C=C/c1ccccc1` (configuration not stated): the max response, negative = inhibition was -21.1%. With `CC(=O)Nc1ccc(CN2CCN(Cc3ccc(F)c(F)c3)C(CCO)C2)cc1` (configuration not stated), the Potency is 18.9 µM (active).

As to `COc1cccc(-c2cc3nc(NCc4ccccc4OC)n(C)c(=O)c3s2)c1`, the max response, negative = inhibition is 3.07%. On to `Fc1ccc(COc2cccc(-c3n[nH]c(=S)o3)c2)cc1`, for which the Potency was 6.7 µM (active). For `Cc1csc(NC(=O)C2=COCCO2)n1`, the max response, negative = inhibition was -3.95%.

Take `O=C(CSc1cccc[n+]1[O-])NCCCc1ccccc1`: the max response, negative = inhibition is -10.9%. In the case of `O=C(NCc1ccccc1Cl)c1csc([C@@H]2O[C@H](CO)[C@@H](O)[C@H]2O)n1`, the max response, negative = inhibition is -2.33%. On the same count and under the same terms, in the case of `O=c1cc(CN2CCCCCCC2)c2c(ccc3ccccc32)o1` it was -3.34%; in that of `COc1ccc(C(C)C)cc1-c1ccc2nncn2c1`, -3.26%. Still for that read-out and setting: under `Cc1cc(C)c2c(=O)n3c(nc2c1)C(CC(C)C)NC(=O)c1cc2ccccc2cc1-3` (configuration not stated) stands 1.09%.

Take `CC(C)C1CC2=C(C(=O)OC(C)(C)O2)C(c2ccc(F)cc2)O1` (configuration not stated): the max response, negative = inhibition was 2.13%. As to `COc1ccc(NC(=O)c2sc(=O)n(Cc3ccc(S(=O)(=O)N(C)C)cc3)c2C)cc1`, the max response, negative = inhibition was -0.145%. Regarding `S=c1ccc2ccccc2[nH]1`, the Potency is 10.6 µM (active). For `Cc1ccc(S(=O)(=O)N2[C@@H](c3ccccc3F)C(C(=O)O)=CC[C@H]2c2ccc(Cl)cc2)cc1`, the max response, negative = inhibition is -15.9%.
